Only some compounds are listed: those with a hit (about 4.2% of all), similar ones and a draw of the others.
tim23-1 inh: inhibits growth of tim23-1 mutant yeast; inhibition, % at 20 µM; S. cerevisiae tim23-1 growth, BacTiter-Glo luminescence, 24 h; actives 1.3% (n = 330,000);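 active = growth inhibition of the mutant yeast at or above 50%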;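 also: temperature-sensitive mutant grown at 25 °C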
V-ATPase pH: alters yeast V-ATPase proton transport | S. cerevisiae, pHLuorin cytosolic pH fluorescence | response, % at 10 µM | actives 0.37% (n = 350,000); in the data active = response mostly above about 7.3%, no sharp cut-off; inactive = mostly below about 5.4%; also: actives read high
TIM10 inh: inhibits growth of TIM10 yeast strain; inhibition, % at 10 µM; S. cerevisiae TIM10 strain growth, BacTiter-Glo luminescence, 24 h; actives 1.4% (n = 330,000);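 active = inhibition of 40% or more at the single tested concentration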;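 also: wild-type TIM10 isogenic control strain grown at permissive 25 °C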
NLRP3 yeast inh: blocks the NALP3 inflammasome reconstituted in yeast; Yeast reconstituted NLRP3/ASC/caspase-1, beta-gal luminescence, 24 h; inhibition, % at 10 µM; actives 0.39% (n = 330,000); AID 2825;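 active = inhibition of 50% or more; inactive = inhibition below 50%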
NALP1 inh: NALP1 inhibition; S. cerevisiae NALP1/ASC/caspase-1 growth, X-gal OD620, 72 h; AID 2071; inhibition, % at 10 µM; actives 0.61% (n = 280,000); in the data active = inhibition mostly above about 24%, no sharp cut-off; inactive = mostly below about 32%
tim10-1 inh: tim10-1 yeast growth inhibition; AID 463190; inhibition, % at 20 µM; actives 2.2% (n = 330,000); S. cerevisiae tim10-1 ts strain growth, BacTiter-Glo, 24 h;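 active = inhibition of at least 40%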;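 also: mutant grown at 25 °C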
tim10-1 conf: confirmation of tim10-1 mutant yeast growth inhibitors | shares compounds with tim10-1 inh | S. cerevisiae tim10-1 ts strain growth, BacTiter-Glo, 24 h | inhibition, % at 20 µM | actives 56% (n = 7,400);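 active = inhibition of yeast growth at or above a set limit in either of two repeat tests at 20 µM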;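 also: tim10-1 mutant grown at permissive 25 °C to find synthetic lethal compounds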
Each line names hits and unclear results; the compound was inactive in the other large screens (follow-up assays come after a bar, where shown).

C/C(=N\O)c1cc(Cl)cc(Cl)c1O	tim10-1 inh 48 | tim10-1 conf 43
COc1ccccc1NC(=O)COC(=O)C1=NN(c2ccccc2)C(=O)CC1	none (no result: NALP1 inh)
CCOC(=O)C1=C(COC(=O)c2ccc(Cl)nc2)NC(=O)NC1C (configuration not stated)	none (no result: tim23-1 inh, TIM10 inh, NLRP3 yeast inh, NALP1 inh, tim10-1 inh)
COc1ccc(NS(=O)(=O)c2ccc3oc4ccccc4c3c2)cn1	tim10-1 inh 44 | tim10-1 conf 36
CC1CCc2nc(/C(C#N)=C/c3ccncc3)sc2C1 (configuration not stated)	none (no result: V-ATPase pH)
CN(C)CCCNC(=O)/C(=C\C=C\c1ccccc1)NC(=O)c1ccc([N+](=O)[O-])cc1	none
Cc1onc(-c2c(Cl)cccc2Cl)c1COC(=O)c1ccc(Cl)cc1	none
O=C1C(c2ccc(F)cc2)N(Cc2ccc3c(c2)OCO3)C(=O)CN1C1CCCCC1 (configuration not stated)	tim10-1 inh 40.4 | tim10-1 conf inactive
COc1ccccc1N/C(=N/S(=O)(=O)c1ccc(C)cc1)c1ccccc1	none
N/C(=N\OC(=O)CCCc1ccccc1)c1ccc([N+](=O)[O-])cc1	tim10-1 inh 46 | tim10-1 conf 52
COC(=O)c1ccsc1NC(=O)CCS(=O)(=O)c1ccc(Cl)cc1	tim10-1 inh 56 (no result: NALP1 inh) | tim10-1 conf 59
Cc1cc(C)c(NC(=O)CC(=O)c2ccccc2)c(Cl)c1	none
O=[N+]([O-])c1ccc2oc(C(O)c3cccc(Cl)c3)cc2c1 (configuration not stated)	tim10-1 inh 44 | tim10-1 conf 43
Cc1cccc(N2CCN(C(=O)C3CCN(c4ncnc5c4nc4n5CCCCC4)CC3)CC2)c1C	tim10-1 inh 56 | tim10-1 conf inactive
CCOc1ccc(-n2cc(C(=O)Nc3cccc(OC)c3)c3cc(OC)c(OC)cc3c2=O)cc1	tim10-1 inh 41.8 | tim10-1 conf 35.9
Cc1ccccc1OCc1n[nH]c(=S)n1Cc1ccccc1	tim10-1 inh 47 | tim10-1 conf inactive
COc1ccc(C=CC(=O)C=CC=Cc2ccccc2)cc1	none (no result: tim23-1 inh, TIM10 inh, NLRP3 yeast inh, NALP1 inh, tim10-1 inh)
COc1cccc(Nc2nc(C)cc(C)c2C(N)=O)c1	none
CCC1CSC(Nc2ccc(C(=O)/C=C/c3ccc(Oc4ccccc4)cc3)cc2)=N1 (configuration not stated)	none
O=C(C1CCCN(c2ncnc3c2nc2n3CCCCC2)C1)N1CCN(c2cccc(Cl)c2)CC1 (configuration not stated)	tim10-1 inh 41 | tim10-1 conf inactive
CCOC(=O)COc1ccc(/C=C/[N+](=O)[O-])c(OCC(=O)OCC)c1	tim10-1 inh 42 | tim10-1 conf 49
Cc1nn2c3ccccc3nc2c2ccccc12	tim10-1 inh 51 | tim10-1 conf 42
C=CCN(C(=O)c1ccccn1)C(C(=O)NCc1ccccc1)c1ccccc1F (configuration not stated)	none
CCCCCCCCC(=O)O	tim10-1 inh 45 (no result: V-ATPase pH, NALP1 inh) | tim10-1 conf inactive
O=C1/C(=C/c2cccnc2)SC(=S)N1N1CCOCC1	tim10-1 inh 52 (no result: NALP1 inh) | tim10-1 conf 40
Cc1ccc(S(=O)(=O)CCC(=O)Nc2sccc2C(N)=O)cc1	none (no result: NALP1 inh)
COc1ccc(Cn2c(/C=C/c3ccccc3)nc3ccccc32)cc1	tim10-1 inh 46 | tim10-1 conf inactive
Cc1ccc(-c2csc(=S)n2CC(=O)OCC(=O)NC(C)C(C)C)cc1 (configuration not stated)	none
CC(=O)Nc1sc(NC(=O)c2ccco2)nc1-c1cccs1	none
COc1ccc(NC(=O)Cn2ncn3nc(-c4ccc(OC)cc4)cc3c2=O)cc1	none
Cc1sc(NC(=O)c2ccco2)c(C(c2cccnc2)N2CCCC2)c1C (configuration not stated)	tim10-1 inh 52 | tim10-1 conf 45
COc1ccc(-c2nc(C#N)c(NCc3ccc(C)cc3)o2)cc1OC	none
CS(=O)(=O)N(CC(=O)O)Cc1cccc(CN(CC(=O)O)S(C)(=O)=O)c1	none
CCC1CCCCN1C(=O)CSc1nnc(-c2ccc(Cl)cc2)o1 (configuration not stated)	none
O=C(Cc1ccc(S(=O)(=O)N2CCCCC2)s1)Nc1ccc(F)c(F)c1	tim10-1 inh 47 | tim10-1 conf inactive
COc1ccc(Cc2nnc(SC(C)C(=O)Nc3ccc(F)cc3Cl)o2)cc1 (configuration not stated)	none (no result: NALP1 inh)
Oc1ccc(Br)cc1/C=N/n1cnc2ccccc21	tim10-1 inh 42.3 | tim10-1 conf inactive
CCC(C)NC(=O)c1c(N)n(/N=C/c2ccccn2)c2nc3ccccc3nc12 (configuration not stated)	tim10-1 inh 42 | tim10-1 conf inactive
Cc1ccc(C2CC2C(=O)NNC(=S)Nc2cccc(C)c2)cc1 (configuration not stated)	tim10-1 inh 48.9 | tim10-1 conf inactive
COc1ccc2cc(C3CC(c4ccco4)=NN3S(=O)(=O)c3ccccc3)c(Cl)nc2c1 (configuration not stated)	tim10-1 inh 47 | tim10-1 conf inactive
Cc1ccc(OCC(=O)O/N=C(\N)Cc2ccc([N+](=O)[O-])cc2)cc1C	tim10-1 inh 52 (no result: NALP1 inh) | tim10-1 conf 53
O=C(COc1ncnc2cc(Cl)ccc12)c1ccc2c(c1)OCCO2	none (no result: NALP1 inh)
Cc1ccc(CNC(=O)CN2CCC(C(N)=O)CC2)cc1	none
O=C(CCC1CCCCC1)Nc1cccnc1	none
CC(C)(C)c1ccc(-c2n[nH]c(=S)n2Cc2ccccc2)cc1	tim10-1 inh 45 | tim10-1 conf 38
Cc1ccc(/C=C/C(=O)NN2CCN(C)CC2)cc1	none
Cc1[nH]n(-c2ccc([N+](=O)[O-])cc2)c(=O)c1C=NCCN1CCN(C(=O)c2cccc(F)c2)CC1	tim10-1 inh 42 | tim10-1 conf 48
O=C(NC1CCCC1)C(c1ccc(F)cc1)N(Cc1ccc(F)cc1)C(=O)CCl (configuration not stated)	tim10-1 inh 56.9 | tim10-1 conf 33.3
Cc1ccc2c(c1)c1c3n2CCN(C(=O)CCl)C3CCC1 (configuration not stated)	tim10-1 inh 43 | tim10-1 conf inactive
CC(C)C(=O)NNC(=O)CN1CCN(c2nc(-c3ccccc3)cs2)CC1	none
CCCCCc1nnc(NC(=O)c2ccc(N3CCCC3=O)cc2)s1	none (no result: NALP1 inh)
Cc1ccc(C(=O)Oc2ccc(Cl)c3cccnc23)cc1[N+](=O)[O-]	tim10-1 inh 40.6 | tim10-1 conf inactive
CC1(C)CC(=O)C2=C(C1)Nc1ccccc1NC2c1ccc(F)cc1 (configuration not stated)	none
CC(C)(C)C1CCC(=NNC(=O)C(=O)NCc2cccnc2)CC1 (configuration not stated)	none
CC(=O)c1cc(F)c(N2CCCC2)cc1C	none
CCOc1ccccc1NC1=C(Cl)C(=O)N(Cc2ccccc2)C1=O	tim10-1 inh 44 | tim10-1 conf inactive
